The text below walks through data of PubChem BioAssay AID686960 (The Scripps Research Institute Molecular Screening Center, 2013).

A word on the IC50: it is the concentration that gives 50% inhibition.

The other results are listed elsewhere or left out. Active and inactive are the calls of the source. Rule as the data show it: active = IC50 below about 10 µM; inactive = the rest.

A short description of the test: dye displacement from CAG DNA duplex – biochemical, fluorescence, TO-PRO-1 dye, counter-screen for rCAG RNA repeat binder project, dose response (AID 686960). The following applies: DNA CAG/GTC duplex TO-PRO-1 dye displacement fluorescence.
As for `Cc1ccc(C(C)C)c(OCCSc2nc3ccccc3n2CC(=O)O)c1`, the IC50 was > 29.9 µM (inactive).
`COc1ccc(C(=O)Nc2cccc(/C=C(/CCC(=O)O)c3nc4ccccc4s3)c2)cc1`: the IC50 is 14.2 µM (inactive).
On to `COc1ccc(Cc2nnc(SCC(=O)Nc3ccc(C)c(Cl)c3)[nH]c2=O)cc1`, for which the IC50 is 24.2 µM (inactive).
With `CC1(C(=O)NS(=O)(=O)c2ccc3ccccc3c2)CCN1C(=O)C1(c2ccc(Cl)cc2)CCC1` (stereo unspecified) the figure was 21.2 µM (inactive).
As for `CC(C)c1ccc(CC(=O)N2CCC2(C)C(=O)NS(=O)(=O)c2ccc(C(C)(C)C)cc2)cc1` (stereo unspecified), the figure is > 29.9 µM (inactive).
With `O=C(Cc1ccccc1)Nc1ccc(C(=O)Nc2ccccc2C(=O)O)cc1` the figure was > 29.9 µM (inactive); with `Cc1noc(NS(=O)(=O)c2ccc(NC(=O)c3oc4ccc(F)cc4c3C)cc2)c1C`, 16.5 µM (inactive).
Consider `CC(C)(C)C1C/C(=C/c2ccco2)C(=O)/C(=C/c2ccco2)C1` (stereo unspecified), for which the IC50 was > 29.9 µM (inactive).
`O=C(O)c1ccc(NN=CC2=C(N3CCOCC3)/C(=C/c3ccccc3)CC2)cc1`: the IC50 is 11 µM (inactive).
Turning to `CO/N=C(\C(=O)N[C@@H]1C(=O)N2C(C(=O)O)=C(COC(C)=O)CS[C@H]12)c1csc(N)n1` (stereo in doubt), the IC50 was 9.89 µM (active).
For `Cc1ccc(S(=O)(=O)N2[C@@H](c3ccc(Br)cc3)C(C(=O)O)=C[C@H]2CC2CCCC2)cc1`, the IC50 is 11.6 µM (inactive).
